High-throughput results as filed in PubChem BioAssay.
LmPK inhibitor: qHTS Assay for Inhibitors of Leishmania Mexicana Pyruvate Kinase (LmPK) | purified LmPK, Kinase-Glo ATP luminescence, 1 h | Potency, µM (doses to about 57.5 µM), for inactives: at the highest dose activity change, negative = inhibition, actives largely listed as inhibitors | 290,000 compounds, 0.37% hits | Q27686; further: potency means the concentration at half of the fitted maximal effect; on the % scale 0 is the no-effect control and ±100 the full control effect
Target sequence (Q27686 whole entry, looked up): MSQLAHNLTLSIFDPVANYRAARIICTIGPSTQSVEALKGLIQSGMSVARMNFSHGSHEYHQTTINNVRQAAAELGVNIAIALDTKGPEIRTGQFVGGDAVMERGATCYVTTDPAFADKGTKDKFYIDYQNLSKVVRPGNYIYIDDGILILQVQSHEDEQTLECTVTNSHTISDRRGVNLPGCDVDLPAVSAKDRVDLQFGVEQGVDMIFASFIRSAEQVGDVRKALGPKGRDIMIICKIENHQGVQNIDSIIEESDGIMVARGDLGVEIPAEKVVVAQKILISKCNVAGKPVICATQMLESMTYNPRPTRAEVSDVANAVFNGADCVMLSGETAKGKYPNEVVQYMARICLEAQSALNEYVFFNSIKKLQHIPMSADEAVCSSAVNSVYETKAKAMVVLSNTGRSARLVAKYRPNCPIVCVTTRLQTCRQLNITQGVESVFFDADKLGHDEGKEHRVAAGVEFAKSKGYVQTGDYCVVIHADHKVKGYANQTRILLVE
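Kinase-Glo luminescence read after 1 h RT reaction of 0.1 nM LmPK with 0.5 mM PEP and 0.1 mM ADP. Activity scaled between uninhibited and enzyme-free controls.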
Giardia FBPA inh: qHTS Assay for Inhibitors of Fructose-1,6-bisphosphate Aldolase from Giardia Lamblia | Potency, µM (titrated, usually from 59.6 µM), inactives show top-dose activity, negative = inhibition, actives largely listed as inhibitors | 290,000 compounds, 0.71% hits | purified Giardia FBPA | A8B2U2; further: potency means the concentration at half of the fitted maximal effect; on the % scale 0 is the no-effect control and ±100 the full control effect; nearly all actives have a fitted effect of over 55% in size
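Giardia FBPA (40 nM reagent) was preincubated 10 min at RT with compound (up to 57.5 uM final), then substrate plus GAPDH/TPI/NAD/arsenate coupling system with diaphorase/resazurin was added; resorufin fluorescence (525/598 nm) was read after 20 min.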
CHX counter: Cycloheximide Counterscreen for Small Molecule Inhibitors of Shiga Toxin; cell reporter, cycloheximide protein synthesis inhibition counterscreen; 300,000 compounds, 12% hits; max response, %; in the data active means max response mostly above about 13%, no sharp cut-off; inactive means mostly below about 14%; further: read at 38.3 µM for the half of the compounds with a filed dose; 0% is about no effect
Tb PYK inh: qHTS of Trypanosoma Brucei Inhibitors; pyruvate kinase (Trypanosoma brucei), Q57TT1; TbPYK enzyme, Kinase-Glo Plus ATP luminescence, 45 min; Potency, µM (top dose mostly 76.8 µM), without a hit: at the top dose activity, negative = inhibition, hits mostly inhibitors; 410,000 compounds, 0.12% hits; AID 624173, 2012; further: potency means the concentration at half of the fitted maximal effect; on the % scale 0 is the no-effect control and ±100 the full control effect; nearly all actives have a fitted effect of over 50% in size
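In this concentration-response screen, enzyme-free wells defined baseline while DMSO plates tracked drift. Each reaction combined TbPYK, substrate, compound and 130 uM ADP for 45 min at room temperature. Kinase-Glo Plus luminescence gave the signal.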
Shiga inhibitor: A qHTS for Small Molecule Inhibitors of Shiga Toxin. Vero cells, Shiga toxin protein synthesis inhibition reporter. inhibition, % at 38.7 µM. 290,000 compounds, 9.2% hits; in the data active means inhibition mostly above about 28%, no sharp cut-off; inactive means mostly below about 43%; further: 0% is about no effect
RE007 growth inh: qHTS Assay for Inhibitors of the HIV-1 protein Vpr. S. pombe RE007 Vpr strain, BacTiter-Glo ATP luminescence, 24 h. Potency, µM (titrated, usually from 92.2 µM), inactives show top-dose activity change, negative = less growth, actives largely listed as inhibitors. 360,000 compounds, 0.21% hits. AID 651644, 2012; active means well fitted falling curve with a large enough effect; inconclusive means small, poorly fitted or top-dose-only effect; inactive means no such curve, though single readings can be large or run the other way; further: potency means the concentration at half of the fitted maximal effect; on the % scale 0 is the no-effect control and ±100 the full control effect; nearly all actives have a fitted effect of over 50% in size
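Fission yeast RE007 carrying one integrated HIV-1 vpr copy, seeded at OD 0.01 in PMG+AL medium with 23 nL pinned compound. Grown 24 h at 30 degrees; viability read by BacTiter-Glo luminescence after 5 min.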
* = called active by the depositor; ? = inconclusive; nt = no result shown; [ ] = another dose, or the depositor's remark. The full list was thinned out, with hits kept by preference. Unless noted, the call rests on the fitted dose curve; in most records, active means well fitted curve in the direction sought with a large enough effect; inconclusive means small, poorly fitted or top-dose-only effect, or another doubt; inactive means no such curve, though single readings can be large; an effect the other way counts as inactive or inconclusive.

SMILES	LmPK inhibitor	Giardia FBPA inh	CHX counter	Tb PYK inh	Shiga inhibitor	RE007 growth inh
COc1ccc(-c2nnc(SCc3nnc(-c4ccccc4)o3)n2-c2ccccc2)cc1	-1%	-13%	11	8%	8	-4%
CCOC(=O)Cc1csc(NC(=O)c2cccc(OC)c2)n1	-6%	-4%	12*	-10%	20	-27%
Cc1ccc2c(C)c(C(=O)N3CCCC(C(N)=O)C3)oc2c1C (centres undefined)	1%	6%	27*	2%	72*	14%
CN(C)CCCC(=O)c1ccc2c(c1)OCO2	2%	-3%	-6	-3%	-6	-8%
Cc1cccc(NCc2nc(-c3ccccc3)no2)c1	3%	0%	36*	-5%	41	-12%
Cc1cccc(-c2nnn(Cc3nnc(NC(=O)c4ccccc4)s3)n2)c1	-3%	8%	-2	-3%	-3	3%
O=C(O)c1cc(-c2ccco2)nc2ccccc12	12%	?	-2	?	-25	-19%
COC(=O)c1ccc(Cl)cc1NC(=O)N1CCCn2nc(C)cc21	nt	nt	nt	1%	nt	nt
CCOc1ccc(C(=O)N/N=C/c2ccccc2[N+](=O)[O-])cc1	-5%	0%	73*	-1%	102*	-2%
O=C(C1=C(O)/C(=C/c2ccc(O)cc2)CCC1)C(F)(F)F	-4%	-11%	30*	-7%	44*	?
COc1cccc2cc(C(=O)NCCc3ccccc3)c(=O)oc12	7%	13%	17*	5%	-4	-20%
Cc1ccc(C)c(NC(=O)NCc2ccccn2)c1	-5%	-5%	-1	1%	-16	3%
Cc1ccc(Nc2ncnc3nc[nH]c23)cc1Cl	3%	0%	50*	-8%	63*	0%
CNC(=O)c1c(NC(=O)c2ccc(S(=O)(=O)N3CCCCC3C)cc2)sc2c1CCC2 (centres undefined)	nt	nt	nt	-1%	nt	nt
CN(C(=O)NC(=O)C1=C(N2CCOCC2)/C(=C/c2ccccc2)CC1)S(C)(=O)=O	1%	13%	29*	-15%	53*	-3%
Cc1ccc(S(=O)(=O)N2[C@H](CC(=O)c3cccs3)OC[C@@H]2C)cc1	nt	nt	nt	nt	nt	-5%
Nc1nnc(/C=C/c2ccccc2)s1	-17%	-1%	44*	1%	37*	0%
Cc1ccc(S(=O)(=O)c2cnc(SC(C)C(=O)Nc3ccccc3)[nH]c2=O)cc1 (centres undefined)	nt	nt	nt	-7%	nt	nt
Cc1ccc(N(CC(=O)NC(C)C)C(=O)CCC(=O)Nc2nccs2)cc1	-7%	1%	-1	-7%	-7	-5%
O=C(Cn1cnc2ccccc2c1=O)N1CCN(c2ccccc2)CC1	0%	2%	-1	-8%	-2	-1%
Cc1cc(C)c(NC(=O)Cn2c(=O)n(CC(=O)NCc3ccccc3Cl)c(=O)c3sccc32)c(C)c1	nt	nt	nt	2%	nt	nt
O=C(OCc1ccc(F)cc1)c1ccc2c(c1)-c1ccccc1C2=O	3%	nt	2	-11%	-9	-6%
CN(C)CCCN(C(=O)COc1ccccc1)c1nc2cc3c(cc2s1)OCCO3	-2%	nt	24*	-5%	18	8%
NNC(=O)[C@H](Cc1ccccc1)NC(=O)Nc1ccc2c(c1)OCCO2	4%	1%	2	1%	-3	3%
Cn1nccc1C(=O)NC1CCN(Cc2ccccc2)CC1	-6%	nt	2	5%	-11	0%
SMILES	LmPK inhibitor	Giardia FBPA inh	CHX counter	Tb PYK inh	Shiga inhibitor	RE007 growth inh
Cc1c(C(=O)OC2CCCC2C)[nH]c2c1C(=O)CCC2 (centres undefined)	0%	-1%	48*	1%	64*	3%
CC1(NC(=O)c2cccc(S(=O)(=O)N3CCN(c4ccc(F)cc4)CC3)c2)CCS(=O)(=O)C1 (centres undefined)	nt	nt	nt	-3%	nt	27%
CCC(=O)Nc1cc2nn(-c3ccc(C)cc3)nc2cc1C	3%	4%	44*	5%	109*	-14%
Cc1sc2ncn(CC(=O)N3CCN(c4ccccc4)CC3)c(=O)c2c1S(=O)(=O)N1CCC(C)CC1	nt	nt	nt	1%	nt	nt
Cc1nc2ccc(NC(=S)NC3CC3)cc2nc1C	6%	?	19*	-8%	8	nt
COc1ccc(/C=C/c2nc3cc(-c4ccccc4)ccc3o2)cc1O	7%	0%	97*	-6%	100*	-9%
COc1ccccc1NC(c1ccc(Cl)cc1)c1nnc(-c2cccc(F)c2)o1 (centres undefined)	nt	nt	nt	-4%	nt	nt
O=C1C(=NO)CCCc2ccccc21	nt	nt	nt	-13%	nt	6%
O=C(Nc1ccc2nc3n(c(=O)c2c1)CCCC3)c1ccccc1F	-1%	5%	31*	-6%	70*	-15%
c1ccc(-c2ccncc2)nc1	nt	nt	nt	0%	nt	8%
Cc1noc(C)c1S(=O)(=O)NCc1ccc(CN(C)C)cc1	nt	nt	nt	7%	nt	7%
CNC(=O)c1ccc(Nc2nc(-c3ccccc3)nc3ccccc23)cc1	-1%	-8%	16*	-4%	27	-1%
Cc1ccc(C(=O)Sc2cccccc2=O)cc1	-12%	17%	78*	1%	135*	?
Cc1nonc1C(=O)N/N=C/c1cc2c(cc1Br)OCO2	-13%	-12%	28*	-1%	46	5%
CC(=O)N(CN1C(=O)c2ccccc2C1=O)c1cccc(C)c1	3%	0%	-2	2%	12	2%
O=c1c(Cl)c(N2CCN(c3ccc(F)cc3)CC2)cnn1-c1nc2ccccc2s1	-8%	5%	39*	-1%	75*	-3%
COc1cccc(CN2CCC(n3nccc3NC(=O)CCOc3ccccc3)CC2)c1	5%	nt	-2	0%	-8	9%
CCOC(=O)N/N=C1\CCc2ccccc21	-9%	-4%	38*	-15%	73*	-2%
Nn1c(SCC(=O)Nc2ccc(F)cc2F)nnc1C1CCCCC1	-16%	-3%	42*	-2%	55*	-4%
O=C(Nc1ccccc1)c1c(F)cccc1F	-9%	-6%	17	2%	43	1%
C/C=C1\COC(C(=O)NCc2cccc(OC)c2OC)(C(F)(F)F)C=C1C=C(C)C (centres undefined)	nt	-3%	-4	nt	13	nt
CCC1S/C(=N/N=C/c2ccco2)N(Cc2ccccc2C)C1=O (centres undefined)	-2%	0%	9	-1%	38*	18%
Cc1cc(C)n(CC(=O)NC2CCCc3c2cnn3-c2ccc(C)c(C)c2)n1 (centres undefined)	4%	6%	38*	-8%	54*	-1%
O=P(O)(O)c1ccccc1OCCOCCOCCOCCOc1ccccc1P(=O)(O)O	5%	-3%	42*	-4%	47	1%
O=S(=O)(C/C(=C/CO)S(=O)(=O)c1ccccc1)c1ccccc1	1%	0%	26*	-1%	41	-6%
